Assay [1] can be described thus: compounds binding Alexa647 anti-His antibody – biochemical, small-molecule microarray, 635 nm fluorescence, artefact control for SMM control protein annotation, primary screen (AID 1128).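 Note: score merges feature fluorescence with signal-to-noise for each printed compound spot.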 The conditions noted are these: higher = more signal.
The test system of assay [2] is Human papillomavirus type 1a E7 protein (residues 1-88). In words: HPV1a E7 small-molecule binders, primary screen, biochemical, small-molecule microarray, residues 1-88, 635 nm (AID 1129). The conditions noted are these: small-molecule microarray binding, fluorescence 635 nm; higher = more signal.
Assay [3] concerns the target Focal adhesion kinase 1 (Homo sapiens) (UniProt Q05397). In words: PTK2 protein binding on printed compound slides – biochemical, small-molecule microarray, 635/667 nm fluorescence, BSA, DTT, primary screen (AID 1130).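 Note: composite of spot emission at 667 nm and signal to noise over triplicate slides.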 Conditions: 635 nm fluorescence, higher = more signal.
Assay [4] has as its system Fibrinogen (Alexa647-labelled). The assay can be described thus: Alexa647-fibrinogen binding to printed small molecules – biochemical, small-molecule microarray, 635/667 nm fluorescence, artefact control for SMM control-protein annotation, profiling panel (AID 1131).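 Note: z-score merges 667 nm fluorescence with per-spot signal-to-noise over triplicate slides.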 Conditions: fibrinogen-A647 binding fluorescence, higher = more signal.
For assay [5], the target named is Follistatin (Homo sapiens) (UniProt P19883). In words: FST protein binding to printed compounds – biochemical, small-molecule microarray, 635/667 nm fluorescence, primary screen (AID 1132). Conditions: 635 nm fluorescence, higher = more signal.
Sequence of Follistatin (Homo sapiens) (P19883 whole entry, looked up): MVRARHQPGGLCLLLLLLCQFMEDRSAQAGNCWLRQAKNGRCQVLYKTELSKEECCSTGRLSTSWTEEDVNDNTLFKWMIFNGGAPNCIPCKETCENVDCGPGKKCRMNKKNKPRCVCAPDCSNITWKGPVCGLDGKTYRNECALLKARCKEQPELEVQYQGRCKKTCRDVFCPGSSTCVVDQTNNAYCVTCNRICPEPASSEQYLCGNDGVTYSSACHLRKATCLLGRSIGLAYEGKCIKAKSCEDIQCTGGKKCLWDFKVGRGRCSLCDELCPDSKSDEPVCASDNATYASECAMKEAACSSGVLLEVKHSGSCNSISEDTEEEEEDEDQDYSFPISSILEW
For assay [6], the target named is Fibroblast growth factor 2 (Homo sapiens) (UniProt P09038). In words: basic fibroblast growth factor binding to printed compounds – biochemical, small-molecule microarray, 635/667 nm fluorescence, primary screen (AID 1133). Conditions: FGF2, fluorescence 635/667, higher = more signal.
Sequence of Fibroblast growth factor 2 (Homo sapiens) (P09038 whole entry, looked up): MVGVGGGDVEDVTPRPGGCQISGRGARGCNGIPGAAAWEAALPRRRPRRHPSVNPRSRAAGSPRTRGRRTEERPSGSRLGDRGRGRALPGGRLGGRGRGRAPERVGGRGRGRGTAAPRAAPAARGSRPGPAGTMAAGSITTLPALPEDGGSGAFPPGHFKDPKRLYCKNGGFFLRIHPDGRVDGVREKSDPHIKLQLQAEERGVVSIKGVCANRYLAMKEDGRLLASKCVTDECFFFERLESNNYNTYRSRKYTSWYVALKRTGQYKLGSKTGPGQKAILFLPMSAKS
The nature of assay [7]: JC-1 mitochondrial potential readout, lung cancer cells – cell-based, A549, JC-1 fluorescence, basal, 24 h, 100 nL, profiling panel (AID 1138).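 Note: A549 lung adenocarcinoma cells under basal conditions with no added stimulus; test concentration not given here.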 Conditions: higher = more signal.
The next assay concerns Lefty1. The assay can be described thus: Lefty1 protein binding to printed compounds – biochemical, small-molecule microarray, 635/667 nm fluorescence, primary screen (AID 1139). The conditions noted are these: fluorescence 635/667, higher = more signal.
Assay [8] relates to wheat germ agglutinin (Triticum aestivum), Alexa647-labelled. The assay can be described thus: Alexa647-WGA lectin binding to printed small molecules – biochemical, small-molecule microarray, 635/667 nm fluorescence, artefact control for SMM control-protein annotation, profiling panel (AID 1140).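 Note: score merges 667 nm feature emission with signal to noise over triplicate slides.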 The conditions noted are these: WGA-A647 binding, 635 nm fluorescence, higher = more signal.

Assay [9] deals with Luciferin 4-monooxygenase (Photinus pyralis) (UniProt P08659). In words: inhibition of purified Photinus pyralis luciferase – biochemical, luminescence, purified enzyme, 2006 set, primary screen (AID 1141).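 Note: cell-free assay with purified firefly luciferase at 100 ng per well in PBS; test concentration not given here.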 The conditions noted are these: purified firefly luciferase, SteadyGlo luminescence, 30 min; higher = more signal, called active from +8 up or from −8 down.
Sequence of Luciferin 4-monooxygenase (Photinus pyralis) (P08659 whole entry, looked up): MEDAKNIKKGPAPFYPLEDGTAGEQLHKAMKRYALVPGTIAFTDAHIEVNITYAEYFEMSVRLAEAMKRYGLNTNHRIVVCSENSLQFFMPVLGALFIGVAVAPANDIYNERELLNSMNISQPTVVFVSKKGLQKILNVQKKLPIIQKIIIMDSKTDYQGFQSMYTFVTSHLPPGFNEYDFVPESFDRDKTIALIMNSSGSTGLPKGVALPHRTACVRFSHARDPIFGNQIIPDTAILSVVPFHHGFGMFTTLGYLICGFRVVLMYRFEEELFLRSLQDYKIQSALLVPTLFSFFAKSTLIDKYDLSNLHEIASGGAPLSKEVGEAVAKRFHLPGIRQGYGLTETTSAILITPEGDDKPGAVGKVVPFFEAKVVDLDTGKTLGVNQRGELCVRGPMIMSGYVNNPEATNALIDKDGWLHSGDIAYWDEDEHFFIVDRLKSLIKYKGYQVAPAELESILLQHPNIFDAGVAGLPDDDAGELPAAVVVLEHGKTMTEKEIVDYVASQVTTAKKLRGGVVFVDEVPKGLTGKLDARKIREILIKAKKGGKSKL

Calls of active or inactive are those of the source.

Sequence of Focal adhesion kinase 1 (Homo sapiens) (Q05397 whole entry, looked up): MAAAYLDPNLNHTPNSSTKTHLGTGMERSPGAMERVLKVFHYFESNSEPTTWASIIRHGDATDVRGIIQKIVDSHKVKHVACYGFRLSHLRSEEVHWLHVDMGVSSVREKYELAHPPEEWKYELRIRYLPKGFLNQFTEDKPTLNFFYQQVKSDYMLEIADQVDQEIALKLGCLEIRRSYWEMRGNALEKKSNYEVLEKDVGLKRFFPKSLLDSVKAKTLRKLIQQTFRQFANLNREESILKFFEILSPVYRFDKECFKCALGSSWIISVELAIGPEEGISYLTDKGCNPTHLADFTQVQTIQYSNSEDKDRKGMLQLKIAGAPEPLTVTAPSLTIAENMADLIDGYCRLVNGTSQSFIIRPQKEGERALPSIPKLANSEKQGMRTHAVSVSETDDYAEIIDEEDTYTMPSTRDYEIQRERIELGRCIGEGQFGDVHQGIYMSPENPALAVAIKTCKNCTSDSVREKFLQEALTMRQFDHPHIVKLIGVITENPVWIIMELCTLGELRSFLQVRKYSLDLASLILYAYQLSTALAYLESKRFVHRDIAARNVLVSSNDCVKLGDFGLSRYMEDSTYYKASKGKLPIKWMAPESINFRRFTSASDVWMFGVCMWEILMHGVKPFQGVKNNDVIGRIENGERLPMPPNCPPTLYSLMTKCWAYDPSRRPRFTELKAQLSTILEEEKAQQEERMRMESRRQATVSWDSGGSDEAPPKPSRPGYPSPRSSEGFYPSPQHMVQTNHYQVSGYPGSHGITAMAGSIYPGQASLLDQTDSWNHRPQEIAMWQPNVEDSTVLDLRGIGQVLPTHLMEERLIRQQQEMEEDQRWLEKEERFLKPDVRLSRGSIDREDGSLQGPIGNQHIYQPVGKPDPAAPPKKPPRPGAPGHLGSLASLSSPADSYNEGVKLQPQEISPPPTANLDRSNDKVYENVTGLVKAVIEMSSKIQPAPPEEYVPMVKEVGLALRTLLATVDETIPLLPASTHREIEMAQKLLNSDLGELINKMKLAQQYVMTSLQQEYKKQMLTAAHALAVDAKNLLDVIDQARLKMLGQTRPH

As to `O=C(O)[C@]1(CCS(=O)(=O)c2ccccc2)N=C(c2ccc(OCCCO)cc2)O[C@@H]1c1ccccc1`, the composite z-score in [1] is 0.367; in assay [2], 0.228; in [3], 0.221; in assay [4], 0.447; in [5], -0.029; in assay [6], -0.0377. Moreover, the composite z-score was -0.655 in the assay with Lefty1 and 1.36 in [8]. Also, the figures for the z-score in [7] and in [9] were 0.0511 and -1.87 (inactive), respectively.
Take `C/C=C/[C@@H](CCn1cc([C@H](O)c2ccccc2)nn1)[Si](C)(C)c1ccc(OC)cc1`: the composite z-score was 0.0974 in [1]; -0.253 in [2]; 0.0213 in assay [3]; -0.267 in assay [4]; -0.673 in assay [5]; -0.62 in assay [6]. For the same compound, the composite z-score is -0.337 in the assay with Lefty1 and 0.418 in assay [8]. The z-score is 0.947 in [7] and 0.273 (inactive) in assay [9].
Take `COCCCNC(=O)[C@@]1(Cc2ccccc2)COC(c2ccc(OCCCO)cc2)=N1`: the composite z-score was found to be 2.66 in [1]; 1.21 in [2]; 0.953 in assay [3]; 1 in assay [4]; 0.645 in [5]; 0.986 in [6]. Further, the composite z-score was -1.07 in the assay with Lefty1 and 0.509 in assay [8]. Besides, the z-score in [7] is 0.814; in [9] it was 0.272 (inactive).
Turning to `COCCOC(=O)N1C(=O)[C@@]2(c3cc(C#Cc4ccc(OC)cc4)ccc31)[C@H](c1ccc(OCCO)cc1)N1[C@H](c3ccccc3)[C@H](c3ccccc3)OC(=O)[C@H]1[C@@H]2C(N)=O`, the composite z-score in [1] was 2.14; in assay [2], 1.13; in assay [3], 1.03; in assay [4] it was 0.519; in assay [5] it was 1.41; in assay [6], 1.31. The composite z-score in the assay on Lefty1 was 1.39; in assay [8], 1. Further, the z-score in assay [7] is -1.28; in assay [9] it was -0.35 (inactive).
On to `COC(=O)C(CC#Cc1ccc2c(c1)[C@]1(C(=O)N2)[C@H](c2ccc(OCCO)cc2)N2[C@H](c3ccccc3)[C@H](c3ccccc3)OC(=O)[C@H]2[C@@H]1C(=O)O)C(=O)OC`, for which the composite z-score in assay [1] turned out to be 3.08; in assay [2], 1.19; in assay [3], 1.38; in assay [4] it was 0.915; in assay [5], 0.915; in assay [6] it was 0.228. Also, the composite z-score in the assay with Lefty1 came to 0.861; in assay [8] it was 1.1. The z-score was 0.161 in assay [7] and -3.07 (inactive) in assay [9].
With `COCCOC(=O)N1C(=O)[C@@]2(c3cc(C#CCNC(N)=O)ccc31)[C@H](c1ccc(OCCO)cc1)N1[C@H](c3ccccc3)[C@H](c3ccccc3)OC(=O)[C@H]1[C@@H]2C(=O)N1CCN(c2ncccn2)CC1`, the composite z-score worked out at 0.122 in assay [1]; 1.09 in [2]; 1.58 in assay [3]; 0.72 in [4]; 1.41 in assay [5]; 1.24 in [6]. The composite z-score came out at 0.411 with Lefty1 and 0.447 in [8]. In addition, the results for the z-score in [7] and in assay [9] were -1.57 and -1.23 (inactive), respectively.
In the case of `COCCOC(=O)N1C(=O)[C@@]2(c3cc(C#CC4(O)CCCCCC4)ccc31)[C@H](C(=O)NC[C@H](O)c1ccccc1)[C@H]1C(=O)O[C@H](c3ccccc3)[C@H](c3ccccc3)N1[C@@H]2c1ccc(OCCO)cc1`, the composite z-score in [1] is 0.726; in assay [2], 1.21; in [3], 0.444; in [4], 0.95; in assay [5], 0.822; in assay [6], 0.94. The composite z-score in the assay on Lefty1 was found to be 0.473; in assay [8], 0.357. Also, the z-score in assay [7] is -1.49; in assay [9], 0.531 (inactive).
For `COc1ccc([Si](C)(C)[C@@H]2[C@@H](CCO)O[C@]3(C(=O)N(Cc4ccccc4)c4ccc(N5CCCCC5=O)cc43)[C@H]2C)cc1`, the composite z-score stood at 1.47 in assay [1]; 1.17 in assay [2]; 1.61 in assay [3]; 0.734 in assay [4]; 1.13 in [5]; 0.634 in assay [6]. In addition, the composite z-score stood at 0.788 in the assay with Lefty1 and 0.184 in [8]. The values for the z-score in [7] and in assay [9] were -0.167 and 0.0481 (inactive), respectively.
With `CC1C=C(CCCO)C=C(C(=O)OCCS(C)(=O)=O)C(C(=O)OCCS(C)(=O)=O)=CN1Cc1cccc(OC(F)(F)F)c1` (stereo not given), the composite z-score in assay [1] was 1; in assay [2] it was 0.799; in assay [3] it was -0.0696; in [4] it was 1.02; in assay [5], 0.0361; in assay [6], -0.356. In addition, the composite z-score with Lefty1 is -0.309; in assay [8], 0.785. Also, the values for the z-score in [7] and in assay [9] were 0.848 and -0.234 (inactive), respectively.
In the case of `COc1ccccc1CN1C(=O)c2ccccc2[C@@]2(Cc3ccccc3N(C3CC3)C2=O)[C@@H]1c1ccc(CO)cc1`, the composite z-score is 0.131 in assay [1]; -1.12 in assay [2]; -0.175 in assay [3]; -0.248 in assay [4]; 0.253 in assay [5]; -1.17 in assay [6]. Also, the composite z-score with Lefty1 was -0.154; in assay [8], -0.0487. Besides, the z-score was 0.111 in assay [7] and -0.379 (inactive) in [9].
With `COC(=O)[C@@]1(Cc2ccc(OC)cc2)[C@H]2c3cc(C(=O)N4CCCC4)n(Cc4ccc(C)o4)c3C[C@H]2CN1C(=O)c1ccccc1`, the composite z-score in [1] was 0.849; in assay [2] it was 1.2; in [3] it was -0.0727; in assay [4], -0.369; in assay [5], 1.09; in assay [6], -0.648. Further, the composite z-score in the assay on Lefty1 is -0.211; in [8] it was 0.26. The z-score in assay [7] is -3.11; in assay [9], -22.4 (active).
As for `COCCOC(=O)N1C(=O)[C@@]2(c3cc(C#Cc4ccc(OC)cc4)ccc31)[C@H](C(=O)N1CCc3cc(OC)c(OC)cc3C1)[C@H]1C(=O)O[C@H](c3ccccc3)[C@H](c3ccccc3)N1[C@@H]2c1ccc(O)cc1`, the composite z-score in assay [1] worked out at 1.13; in [2] it was 1.21; in [3] it was 0.226; in [4], 0.753; in [5], 1.25; in [6], 1.17. Besides, the composite z-score in the assay on Lefty1 came to 0.606; in assay [8], 0.659. The results for the z-score in [7] and in assay [9] were -0.406 and -1.35 (inactive), respectively.
As for `COCCOC(=O)N1C(=O)[C@@]2(c3cc(C#Cc4ccc(OC)cc4)ccc31)[C@H](C(N)=O)[C@H]1C(=O)O[C@H](c3ccccc3)[C@H](c3ccccc3)N1[C@@H]2c1ccc(OCCO)cc1`, the composite z-score is 1.71 in assay [1]; 1.21 in assay [2]; 0.398 in assay [3]; 0.898 in [4]; 1.28 in assay [5]; 1.55 in assay [6]. Moreover, the composite z-score was determined as 0.997 in the assay on Lefty1 and 0.695 in [8]. Besides, the z-score is -1.96 in [7] and -0.297 (inactive) in [9].
For `COc1cc(C(O)C2C=CC3C(=O)NC(=O)C3N2Nc2ccc(Cl)cc2Cl)cc(OC)c1OC` (stereo not given), the composite z-score is 1.32 in assay [1]; 1.24 in assay [2]; 0.105 in assay [3]; 0.866 in assay [4]; 1.14 in assay [5]; -0.0812 in [6]. For the same compound, the composite z-score with Lefty1 was 0.286; in [8], 0.871. Further, the z-score is 0.275 in [7] and -0.0332 (inactive) in assay [9].
Take `Cc1ccc(C(C)CC(O)C2C=CC3C(=O)N(Cc4ccccc4)C(=O)C3N2n2cnnc2)o1` (stereo not given): the composite z-score in assay [1] is 1.54; in [2] it was 0.942; in assay [3], -0.103; in [4], 0.923; in assay [5], 0.713; in assay [6], 0.0103. Besides, the composite z-score with Lefty1 was 0.273; in assay [8], 0.842. Also, the z-score in assay [7] was -1.49; in assay [9], 0.785 (inactive).
For `CC(C)C[C@H]1NC(=O)[C@H](C)NC(=O)[C@@]23C(=O)N[C@@H](Cc4ccccc4)C2[C@H](C)[C@@]2(C)O[C@H]2C3/C=C/C/C=C\CNC1=O` (stereo not given in full), the composite z-score in [1] is 0.528; in assay [2], -0.071; in [3], -0.0739; in assay [4] it was -1.65; in assay [5], 0.321; in assay [6], -0.28. The composite z-score in the assay with Lefty1 was found to be 0.253; in assay [8] it was 0.649. Moreover, the z-score in assay [7] is 0.141; in [9] it was -0.8 (inactive).
